Dicer processing: human Dicer pre-microRNA cleavage inhibition. z-score at 25 µM. Q9UPY3. actives 6% (n = 47,000). cat-ELCCA pre-miR-21 Dicer processing, chemiluminescence; active compounds read high; in the data active = z-score above about 3, passing the limit was not always enough;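 note: higher signal means more uncleaved substrate so more Dicer inhibition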
Target sequence (Q9UPY3 whole entry, looked up): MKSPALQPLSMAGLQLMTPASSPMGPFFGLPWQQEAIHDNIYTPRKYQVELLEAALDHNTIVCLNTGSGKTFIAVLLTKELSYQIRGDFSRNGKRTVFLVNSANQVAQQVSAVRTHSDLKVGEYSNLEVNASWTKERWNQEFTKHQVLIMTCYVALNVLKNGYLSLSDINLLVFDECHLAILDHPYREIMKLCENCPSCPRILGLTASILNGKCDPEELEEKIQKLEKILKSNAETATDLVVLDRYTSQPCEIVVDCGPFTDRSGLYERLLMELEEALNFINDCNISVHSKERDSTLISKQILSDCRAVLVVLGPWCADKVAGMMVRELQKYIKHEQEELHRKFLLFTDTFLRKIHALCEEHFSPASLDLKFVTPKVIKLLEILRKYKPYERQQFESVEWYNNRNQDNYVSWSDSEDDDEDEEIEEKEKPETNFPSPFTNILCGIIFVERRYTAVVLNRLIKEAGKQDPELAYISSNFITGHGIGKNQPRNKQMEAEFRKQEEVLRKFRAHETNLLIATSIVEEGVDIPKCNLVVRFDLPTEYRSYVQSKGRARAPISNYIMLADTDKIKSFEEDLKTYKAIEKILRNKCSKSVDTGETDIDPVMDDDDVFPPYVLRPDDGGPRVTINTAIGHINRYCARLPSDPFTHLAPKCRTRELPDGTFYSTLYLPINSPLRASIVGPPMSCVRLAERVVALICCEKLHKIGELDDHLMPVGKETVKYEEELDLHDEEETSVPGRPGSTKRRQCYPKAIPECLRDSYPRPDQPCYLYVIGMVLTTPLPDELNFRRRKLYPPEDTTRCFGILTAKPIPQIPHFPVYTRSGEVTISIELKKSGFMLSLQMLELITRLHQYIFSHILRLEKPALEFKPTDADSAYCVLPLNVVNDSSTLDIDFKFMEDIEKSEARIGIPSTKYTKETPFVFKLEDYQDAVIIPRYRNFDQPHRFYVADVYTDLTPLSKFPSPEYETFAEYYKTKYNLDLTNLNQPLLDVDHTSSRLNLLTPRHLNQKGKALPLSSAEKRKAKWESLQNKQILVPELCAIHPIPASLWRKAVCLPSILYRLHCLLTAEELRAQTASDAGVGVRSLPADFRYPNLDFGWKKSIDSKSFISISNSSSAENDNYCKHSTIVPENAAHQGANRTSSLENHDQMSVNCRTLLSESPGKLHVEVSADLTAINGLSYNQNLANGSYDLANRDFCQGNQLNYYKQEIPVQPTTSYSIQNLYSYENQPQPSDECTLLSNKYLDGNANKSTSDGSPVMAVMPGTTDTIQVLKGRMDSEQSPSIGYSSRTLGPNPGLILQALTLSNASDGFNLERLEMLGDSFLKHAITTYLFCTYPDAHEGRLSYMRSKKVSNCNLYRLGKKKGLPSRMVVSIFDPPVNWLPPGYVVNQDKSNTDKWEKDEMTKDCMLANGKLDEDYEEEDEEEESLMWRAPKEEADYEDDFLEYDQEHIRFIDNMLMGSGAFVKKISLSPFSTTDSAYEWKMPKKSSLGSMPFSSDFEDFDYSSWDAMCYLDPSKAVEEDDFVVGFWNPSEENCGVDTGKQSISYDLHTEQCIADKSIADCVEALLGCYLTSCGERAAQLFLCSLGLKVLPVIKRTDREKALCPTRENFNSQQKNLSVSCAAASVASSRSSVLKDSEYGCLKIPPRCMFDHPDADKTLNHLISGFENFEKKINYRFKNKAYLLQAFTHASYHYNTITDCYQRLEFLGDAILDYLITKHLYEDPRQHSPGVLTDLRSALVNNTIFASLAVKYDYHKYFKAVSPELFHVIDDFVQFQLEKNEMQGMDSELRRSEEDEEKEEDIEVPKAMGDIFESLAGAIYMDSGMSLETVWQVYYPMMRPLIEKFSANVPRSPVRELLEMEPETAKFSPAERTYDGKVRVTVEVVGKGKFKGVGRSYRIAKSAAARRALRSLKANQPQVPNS
Each line names hits and unclear results; the compound was inactive in the other large screens. This excerpt belongs to a sample that is enriched for hits.

O=C1c2oc3ccccc3c(=O)c2C(c2ccc(O)cc2)N1Cc1ccc(F)cc1 (stereo not given)	none
COC(=O)c1cc(OCC(F)(F)F)ccc1OCC(F)(F)F	none
CCCc1nc2cc(C)c(C)cc2nc1C	none
CCCCC(=O)N(c1ccc2oc(=O)sc2c1)S(=O)(=O)c1ccc(OC)cc1	none
O=C(c1cc2n(n1)C(C(F)(F)F)CC(c1ccccc1)N2)N1CCOCC1 (stereo not given)	Dicer processing 3.6
CCc1n(CC(O)COc2cccc(Cl)c2)c2ccccc2[n+]1C (stereo not given)	none
Cn1c2c(c(=O)n(C)c1=O)CN(Cc1ccc(CN3CNc4c(c(=O)n(C)c(=O)n4C)C3)cc1)CN2	Dicer processing 3.8
CCOc1ccc(S(=O)(=O)N2c3ccc(C)cc3C(C)=CC2(C)C)cc1	Dicer processing 3.5
COc1ccc(S(=O)(=O)N2CCCN(S(=O)(=O)c3ccc(OC)cc3C)CC2)c(C)c1	Dicer processing 3
CCOC(=O)c1c(NC(=O)CC)sc(C)c1C	none
c1ccc(CSc2nnnn2-c2ccccc2)cc1	none
NNC(=S)Nc1ccc(Br)c(Cl)c1	none
O=C1CCC(=O)N1CNc1cc(Cl)ccc1Cl	none
CC(C)(C)c1ccc(-c2nnc3sc(-c4ccco4)nn23)cc1	none
Nc1ccc(Nc2ccc(N)cc2S(=O)(=O)O)cc1	Dicer processing 44
Cc1cccc(Oc2coc3cc(OCC(=O)OCc4ccccc4)ccc3c2=O)c1	none
N#Cc1c(-c2cccnc2)c2c([nH]c1=O)-c1ccccc1SC2	none
COc1ccc(/C(O)=C2\C(=O)C(=O)N(c3nnc(C)s3)C2c2ccc(Br)cc2)cc1 (stereo not given)	none
COc1ccc(-c2nnc3c4cnn(-c5ccccc5)c4ncn23)cc1	none
COc1cc(C(=O)NNS(=O)(=O)c2ccccc2C)c(-n2c(C)ccc2C)cc1OC	none
CSc1n[nH]c(=O)n1-c1ccc2c(c1)OCCO2	none
CC(c1ccccc1)n1c(SCC(=O)N2CCOCC2)n[nH]c1=O (stereo not given)	Dicer processing 13
Cc1ccc2cccc(NS(=O)(=O)c3ccccc3)c2n1	none
O=C(O)c1ccc2nsnc2c1	none
CCc1ccc(Cc2cn3cc(-c4ccccc4)nc3s2)cc1	none
COC(=O)c1sc(N2CCCC2)c(S(=O)(=O)C(C)C)c1N	none
N#CC1=C(OS(=O)(=O)c2ccc(Cl)cc2)c2ccc(Cl)cc2N(S(=O)(=O)c2ccc(Cl)cc2)CC1	none
CCN(CC)c1ccc(C2CC(=O)C3=C(C2)Nc2ccccc2NC3c2ccco2)cc1 (stereo not given)	Dicer processing 8.2
CC1=C(C(=O)OCCOC(C)C)C(c2cccc(O)c2)C2=C(CC(c3cccs3)CC2=O)N1 (stereo not given)	none
N#Cc1c(-c2ccccc2)nc(N/N=C/c2cccs2)[nH]c1=O	Dicer processing 3.79
c1ccc2c(c1)oc1c(N3CCN(C4CCCC4)CC3)ncnc12	none
CCOC(=O)c1c(NC(C)=O)sc(C(=O)CC)c1C	Dicer processing 6.1
CC1=C(C(=O)OCCc2ccccc2)C(c2ccc(C)cc2)C2=C(CCCC2=O)N1 (stereo not given)	none
O=C(NNc1ncccc1C(F)(F)F)c1ccc(Cl)c(Cl)c1	none
COc1ccccc1NC(=O)N1c2ccccc2Sc2ccccc21	Dicer processing 3.1
O=C(Cn1cnc([N+](=O)[O-])n1)OCCCc1ccccc1	Dicer processing 3.5
COc1ccc(-c2nnc(-c3ccncc3)o2)cc1	none
COC(=O)c1c(C)oc(C)c1S(=O)(=O)NC1CCCCCCCCCCC1	none
Nc1ncnc2c1nc(SCCC(=O)O)n2Cc1ccccc1	none
C#CC1(NC(=O)c2cc(Cl)cc(Cl)c2)CCCCC1	none
COc1ccc2c(c1)C1=NN(C(C)=O)C(c3ccc(Br)cc3)C1CC2 (stereo not given)	none
Fc1ccc(Cc2cn3cc(-c4ccc(F)cc4)nc3s2)cc1	Dicer processing 3.94
CO/N=C1\CCCc2c(C(=O)N/N=C/c3ccccc3Cl)sc(SC)c21	none
COC(=O)c1ccc(CSc2ccccc2NC(=S)Nc2cccc(C(F)(F)F)c2)o1	Dicer processing 4.4
COC(=O)c1sc(N2C(=O)c3oc4ccccc4c(=O)c3C2c2ccccc2F)nc1C (stereo not given)	none
CC(=O)Nc1ccc(S(=O)(=O)Oc2ccccc2N2CCCCC2)cc1	none
COc1ccc2c(c1)sc(/C=C/c1ccc(O)cc1)[n+]2C	none
CSc1cc(C(C)(C)C)nn1C(=O)c1ccc(Cl)cc1	none
NC(=O)N/N=C1\CCOc2ccc3ccccc3c21	none
COc1ccc(-c2c(C)nn3c(N)c(-c4ccc(Cl)cc4)cnc23)cc1OC	none
O=C(NCc1ccc2c(c1)CCO2)C1=Cc2ccccc2OC1	none
Cc1cc(C)nc(NC(=O)CN2C(=O)C3CCCCC3C2=O)n1 (stereo not given)	none
COc1ccc(C2CC(c3ccccc3O)=NN2)cc1 (stereo not given)	Dicer processing 4.2
COc1cccc(-c2nnc(SCc3ccc(Cl)cc3)o2)c1	Dicer processing 3.1
Fc1ccccc1CN1CCN(C2CCN(Cc3ccccc3)CC2)CC1	none
COc1ccc(C2CC(c3cc(Cl)ccc3O)=NN2)cc1 (stereo not given)	Dicer processing 5.8
Cn1cnnc1Sc1nc2c(c(=O)n(C)c(=O)n2C)n1Cc1ccc(Br)cc1	none
Cc1ccc(-n2c(=O)[nH]c3c(sc4nnc(-c5ccccc5)c(-c5ccccc5)c43)c2=O)cc1	none
N#CC1=C(SCC(N)=O)NC(=O)CC1c1ccc(F)cc1 (stereo not given)	none
CCc1ccc2nc(NC3=NCN(CC4CCCO4)CN3)nc(C)c2c1 (stereo not given)	none
COc1cc2c(cc1OC)C(c1ccc(F)cc1)CC(=O)N2 (stereo not given)	none
CCOC(=O)c1cnn(-c2cc(C(F)(F)F)cc(C(F)(F)F)c2)c1C	none
CCOC(=O)C1=C(C)Nc2ncnn2C1c1ccc(OC)c(O)c1 (stereo not given)	none
CC(C)(C)NS(=O)(=O)c1cccc2cccnc12	none
CCOC(=O)c1cnc(NNC(=O)c2ccc(F)cc2)nc1C(F)(F)F	none
COc1cccc2c1C(=O)c1c(O)c3c(c(O)c1C2=O)C[C@@](O)(C(=O)CO)C[C@@H]3O[C@@H]1C[C@H](N)[C@@H](O)[C@H](C)O1	none
O=C1C2C3C=CC(CC3)C2C(=O)N1c1cccc(Cl)c1 (stereo not given)	Dicer processing 3.3
CCCN1C(=O)C(O)(CC(=O)c2ccc3c(c2)OCO3)c2cc(Br)ccc21 (stereo not given)	none
FC(F)(F)c1ccc(-c2nc(=S)[nH][nH]2)cc1	none
CCOCCOC(=O)C1=C(C)NC2=C(C(=O)CCC2)C1c1ccc(C)cc1 (stereo not given)	none
CCc1ccccc1CSc1nc(C)cc(C)c1C#N	none
COc1ccc(C2Nc3cccc4cccc(c34)N2)cc1Br	Dicer processing 4.9
CCOc1ccc(OCCSc2nc(C)cc(=O)[nH]2)cc1	none
N#Cc1c(S/C=C(\O)c2ccc(F)cc2)nc2c(c1C(F)(F)F)CCCC2	none
Cc1cc(C)c(CSC2=NCCS2)c(C)c1	none
O=S(=O)(c1sc(Br)cc1Br)N1CCSCC1	none
Cc1cc(C(=O)C(F)(F)F)c(C)n1-c1ccc(C(F)(F)F)cc1	none
O=C(Oc1ccc(Cl)c2cccnc12)N1CCCC1	none
